We go through 31 sequences from paper PMC4053984, “DNA binding specificities of the long zinc-finger recombination protein PRDM9”.

The target of this test is PRDM9Cst (Mus musculus (CAST/EiJ)). The test is described as follows: competition EMSA; competition against biotin-labeled 75-bp Hlx1 B6 oligo; 10 mM Tris pH 7.5, 50 mM KCl, 1 mM DTT, 50 ng/ul poly(dI/dC), 0.05% NP-40, crude E. coli extract 3 ul in 20 ul; 1 h with unlabeled competitor, then 4 h with biotin-labeled 75-bp Hlx1; temperature not stated; high values mean tight binding. The conditions noted are these: tags: N-terminal His tag (pBAD/HisB); dsDNA, one strand shown. For orientation: In EMSA bound probe runs differently from free probe, usually more slowly.
Sequence of PRDM9Cst (Mus musculus (CAST/EiJ)) (chain, as listed by the source): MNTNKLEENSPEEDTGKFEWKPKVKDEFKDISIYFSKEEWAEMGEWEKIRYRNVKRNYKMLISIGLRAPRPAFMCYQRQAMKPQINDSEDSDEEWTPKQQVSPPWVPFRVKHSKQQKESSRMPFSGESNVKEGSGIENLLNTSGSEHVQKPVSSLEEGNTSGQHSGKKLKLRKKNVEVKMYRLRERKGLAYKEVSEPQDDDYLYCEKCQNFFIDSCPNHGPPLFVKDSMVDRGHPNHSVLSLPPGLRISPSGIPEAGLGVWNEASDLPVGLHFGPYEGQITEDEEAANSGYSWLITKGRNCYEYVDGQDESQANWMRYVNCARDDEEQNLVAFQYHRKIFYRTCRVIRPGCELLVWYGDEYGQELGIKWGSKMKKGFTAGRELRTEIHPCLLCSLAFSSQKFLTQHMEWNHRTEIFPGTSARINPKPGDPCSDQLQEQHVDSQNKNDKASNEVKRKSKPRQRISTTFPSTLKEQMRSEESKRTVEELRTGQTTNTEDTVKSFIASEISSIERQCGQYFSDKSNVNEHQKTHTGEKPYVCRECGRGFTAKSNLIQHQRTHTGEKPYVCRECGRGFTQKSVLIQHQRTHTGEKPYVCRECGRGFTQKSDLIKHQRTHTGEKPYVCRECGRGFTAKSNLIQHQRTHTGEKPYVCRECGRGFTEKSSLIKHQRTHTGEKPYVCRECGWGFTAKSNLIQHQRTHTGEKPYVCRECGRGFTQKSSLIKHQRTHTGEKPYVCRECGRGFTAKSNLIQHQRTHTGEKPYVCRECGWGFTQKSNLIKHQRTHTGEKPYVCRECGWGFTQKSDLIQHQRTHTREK
On to ATAGAGTGCAGACTTGGACCCTGCCCTTTCTTT, for which the binding signal was 0 Bmut (0 = wild type, -1 = scrambled).

ATAGTGTGCAGACTTGGACCCTGCCCTTACTTT: the binding signal is -0.1 Bmut (0 = wild type, -1 = scrambled). As to ATAGTGTGCAGACTTGGACCCTGCCCTTTTTTT, the binding signal is 0.11 Bmut (0 = wild type, -1 = scrambled). Take ATAGTGCGCAGACTTGGACCCTGCCCTTTCTTT: the binding signal is -0.2 Bmut (0 = wild type, -1 = scrambled). For ATAGTGTGCAGACTTGGACCCCGCCCTTTCTTT the value was -0.1 Bmut (0 = wild type, -1 = scrambled); for ATAGTGTGCAGACTTGGAACCTGCCCTTTCTTT, -0.1 Bmut (0 = wild type, -1 = scrambled); for ATAGTGTTCAGACTTGGACCCTGCCCTTTCTTT, -0.4 Bmut (0 = wild type, -1 = scrambled).

Take ATAGTGTGCAGACTTGGACCCTGCCCTTTCTTC: the binding signal was 0.14 Bmut (0 = wild type, -1 = scrambled). Turning to ATAGTGTGCAGACTTGGCCCCTGCCCTTTCTTT, the binding signal is -0.9 Bmut (0 = wild type, -1 = scrambled). For the sequence ATAATGTGCAGACTTGGACCCTGCCCTTTCTTT, the binding signal was -0.4 Bmut (0 = wild type, -1 = scrambled). On to ATAGTATGCAGACTTGGACCCTGCCCTTTCTTT, for which the binding signal is 0 Bmut (0 = wild type, -1 = scrambled). For ATACTGTGCAGACTTGGACCCTGCCCTTTCTTT the value was -0.1 Bmut (0 = wild type, -1 = scrambled); for ATAGTGTGCAGACTTGGGCCCTGCCCTTTCTTT, 0.3 Bmut (0 = wild type, -1 = scrambled). ATAGTGTGCAGAATTGGACCCTGCCCTTTCTTT: the binding signal is -0.1 Bmut (0 = wild type, -1 = scrambled). On to ATAGTGTGCAGTCTTGGACCCTGCCCTTTCTTT, for which the binding signal was -0.2 Bmut (0 = wild type, -1 = scrambled). Regarding ATAGTGTGCAGACTTGGACCCTGTCCTTTCTTT, the binding signal was 0.02 Bmut (0 = wild type, -1 = scrambled). Regarding ATAGTGTGCAGACTTGGACCCAGCCCTTTCTTT, the binding signal is 0.01 Bmut (0 = wild type, -1 = scrambled).

Take ATAGTGTGCAGACTTGGACTCTGCCCTTTCTTT: the binding signal is 0.01 Bmut (0 = wild type, -1 = scrambled). ATAGTGTCCAGACTTGGACCCTGCCCTTTCTTT: the binding signal was -0.1 Bmut (0 = wild type, -1 = scrambled). On to ATAGTGTGAAGACTTGGACCCTGCCCTTTCTTT, for which the binding signal was -0.1 Bmut (0 = wild type, -1 = scrambled).

Turning to ATAGTGTGCAGATTTGGACCCTGCCCTTTCTTT, the binding signal was 0.1 Bmut (0 = wild type, -1 = scrambled). The value for ATAGTGGGCAGACTTGGACCCTGCCCTTTCTTT was -0.7 Bmut (0 = wild type, -1 = scrambled); that for ATAGTGTGCAGACTTGGACCCTGCCCCTTCTTT was 0.19 Bmut (0 = wild type, -1 = scrambled). For the sequence ATAGTGTGCAGACTGGGACCCTGCCCTTTCTTT, the binding signal is -0.3 Bmut (0 = wild type, -1 = scrambled).

Take ATGGTGTGCAGACTTGGACCCTGCCCTTTCTTT: the binding signal is 0 Bmut (0 = wild type, -1 = scrambled). On to ATAGTTTGCAGACTTGGACCCTGCCCTTTCTTT, for which the binding signal is -0.3 Bmut (0 = wild type, -1 = scrambled).

Turning to AGAGTGTGCAGACTTGGACCCTGCCCTTTCTTT, the binding signal is -0.8 Bmut (0 = wild type, -1 = scrambled). As for GTAGTGTGCAGACTTGGACCCTGCCCTTTCTTT, the binding signal was 0 Bmut (0 = wild type, -1 = scrambled).

As for ATAGTGTGCAGACTTGGACCGTGCCCTTTCTTT, the binding signal is 0.06 Bmut (0 = wild type, -1 = scrambled). Take ATAGTGTGCAGACTTGGACCCTGCCATTTCTTT: the binding signal was -0.1 Bmut (0 = wild type, -1 = scrambled). With ATAGTGTGCAGACTTGGACCCTGCCCTTTCTTA, the binding signal was 0.13 Bmut (0 = wild type, -1 = scrambled).
